Structures can show the parent of a compound that is named as a salt. In all, about 2,800 compounds were measured (“cell viability relative to vehicle”: median about 1.1, lowest 2% from about 0.19 on). Only a selection was taken, and the lowest values are over-represented in it overall.
Test system: NCI-H2228 parental
Experiment: cell viability relative to vehicle (fraction of vehicle); NCI-H2228 is an ALK-positive lung cancer line and DTP means drug-tolerant persister; higher = less growth inhibition
Settings: 100 nM; treatment time 6 days
Method in brief: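 Values give cell viability as a fraction of vehicle-treated cells. Parental and drug-tolerant persister NCI-H2228 cells (persisters made with 1000 nM of a targeted drug for 13 days) were exposed in 384-well plates to the 3114-agent TargetMol anti-cancer compound library at 100 nM, with DMSO as vehicle. ATP was then read after 6 days by the CellTiter-Glo 3D Cell Viability Assay.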

Question: With `CC1(C)CC[C@]2(C(=O)O)CC[C@]3(C)C(=CC[C@@H]4[C@@]5(C)CC[C@H](O[C@@H]6O[C@H](C(=O)O)[C@@H](O)[C@H](O[C@@H]7OC[C@@H](O)[C@H](O)[C@H]7O)[C@H]6O)C(C)(C)[C@@H]5CC[C@]43C)[C@@H]2C1` [Momordin Ic] as the compound, how does the cell viability read?
Answer: 1.1

Question: How did the cell viability turn out when `C[C@@]1(CO)C[C@@H](O)C[C@@]2(C)[C@@H]3CC[C@](C)([C@@H](O)CO)C=C3CC[C@H]12` [Kirenol] was run?
Answer: 1.1

Question: Which cell viability does the source give for `Cc1c(CN2CCN(c3cccc(C(F)(F)F)c3)CC2)cc(-c2ccccc2)n1NC(=O)c1ccncc1` [Sudoterb free base] here?
Answer: 1.05

Question: For `Cc1ccc([N+](=O)[O-])cc1S(=O)(=O)N(C)/N=C/c1cnc2ccc(Br)cn12` [PIK-75  hydrochloride], which cell viability is on record?
Answer: 0.153

Question: With `Cc1ccc([N+](=O)[O-])cc1S(=O)(=O)N(C)/N=C/c1cnc2ccc(Br)cn12` as the compound, how does the cell viability read?
Answer: 0.165

Question: With `Cc1ccccc1C(C(=O)NC1CCCCC1)N(C(=O)Cn1cnc2ccccc21)c1cccc(F)c1` (stereo not given) as the compound, how does the cell viability read?
Answer: 1.19

Question: `C=CC(=O)Nc1cccc(Oc2nc(Nc3ccc(N4CCN(C)CC4)cc3OC)ncc2Cl)c1` was tested. Which cell viability did it give?
Answer: 1.19

Question: `CN1CCN(c2ccc(OC(F)(F)F)c(Nc3ncc4c(n3)-c3c(c(C(N)=O)nn3CCO)CC4)c2)CC1` was tested. Which cell viability did it give?
Answer: 0.168

Question: How did the cell viability turn out when `CCC(=O)Nc1cccc(Oc2nc(Nc3ccc(N4CCN(C)CC4)cc3OC)ncc2Cl)c1` was run?
Answer: 1.22

Question: `CCCCc1nc2ccc(NC(=O)NC3CCCCC3)cc2n1Cc1ccc(-c2ccccc2C(=O)O)cc1` was tested. Which cell viability did it give?
Answer: 1.08

Question: How did the cell viability turn out when `Cc1cc2cc(Oc3ccnc(Nc4cccc(CS(=O)(=O)NCCN(C)C)c4)n3)ccc2[nH]1` [Sulfatinib] was run?
Answer: 1.03

Question: `CN(Cc1cnc2nc(N)nc(N)c2n1)c1ccc(C(=O)N[C@@H](CCC(=O)O)C(=O)O)cc1` [Methotrexate] was tested. Which cell viability did it give?
Answer: 0.375

Question: For `Cc1nc(=O)c2cc(CN(C)c3ccc(C(=O)N[C@@H](CCC(=O)O)C(=O)O)s3)ccc2[nH]1` [Raltitrexed], which cell viability is on record?
Answer: 0.151

Question: Which cell viability does the source give for `Nc1nc(=O)c2c([nH]1)NCC(CNc1ccc(C(=O)N[C@@H](CCC(=O)O)C(=O)O)cc1)N2C=O` (stereo not given in full) [Calcium folinate] here?
Answer: 1.08

Question: With `COc1cc(/C=C/CO)cc(OC)c1O[C@@H]1O[C@H](CO)[C@@H](O)[C@H](O)[C@H]1O` [eleutheroside-b] as the compound, how does the cell viability read?
Answer: 1.13

Question: With `CCCCNNC(=O)c1ccc(-c2cccc(F)c2F)cc1` as the compound, how does the cell viability read?
Answer: 1.03

Question: Which cell viability does the source give for `COc1cc(/C=C/C(=O)NCCn2c(C(F)(F)F)cc3ccccc32)cc(OC)c1OC` here?
Answer: 1.05

Question: Which cell viability does the source give for `COc1cc(CCC(=O)CC(=O)CCc2ccc(O)c(OC)c2)ccc1O` [Tetrahydro Curcumin] here?
Answer: 1.03

Question: Which cell viability does the source give for `CCCS(=O)(=O)Nc1ccc(F)c(C(=O)c2c[nH]c3ncc(-c4ccc(Cl)cc4)cc23)c1F` [Vemurafenib] here?
Answer: 1.2

Question: Which cell viability does the source give for `COc1ncc(-c2ccc3nccc(-c4ccnnc4)c3c2)cc1NS(=O)(=O)c1ccc(F)cc1F` [Omipalisib] here?
Answer: 0.148

Question: Which cell viability does the source give for `CS(=O)(=O)Nc1cc(-c2ccc3ncnc(Nc4ccc(F)c(Cl)c4)c3c2)cnc1Cl` here?
Answer: 1.08

Question: `CO[C@@H](C)Cn1c(=O)n(C)c2cnc3ccc(-c4cncc(C(C)(C)O)c4)cc3c21` was tested. Which cell viability did it give?
Answer: 0.412

Question: With `O=C(O)c1c[nH]c2cc(Cl)c(-c3ccc(C4(O)CCC4)cc3)cc12` as the compound, how does the cell viability read?
Answer: 1.09

Question: `C/C=C1\NC(=O)[C@H]2CSSCC/C=C/[C@H](CC(=O)N[C@H](C(C)C)C(=O)N2)OC(=O)[C@H](C(C)C)NC1=O` [Romidepsin] was tested. Which cell viability did it give?
Answer: 0.0515

Question: Which cell viability does the source give for `CCN(CC)CCNc1ccc(C)c2sc3ccccc3c(=O)c12` [Lucanthone] here?
Answer: 0.956

Question: How did the cell viability turn out when `COCC[n+]1c2c(n(Cc3cnccn3)c1C)C(=O)c1ccccc1C2=O` was run?
Answer: 0.0796

Question: Which cell viability does the source give for `COc1ccc(S(=O)(=O)Nc2ccccc2C=Cc2ccncc2)cc1` here?
Answer: 0.238

Question: How did the cell viability turn out when `C[C@@H]1O[C@@H](O[C@@H]2[C@@H](O)[C@H](OCCc3ccc(O)c(O)c3)O[C@H](CO)[C@H]2OC(=O)/C=C/c2ccc(O)c(O)c2)[C@H](O)[C@H](O)[C@H]1O` [Verbascoside] was run?
Answer: 1.03

Question: `CN(C(=O)CNC(=O)/C=C/c1cccc(Cl)c1)C1CCS(=O)(=O)CC1` was tested. Which cell viability did it give?
Answer: 0.834

Question: For `O=C(CNc1ccc2ccccc2c1)N/N=C/c1cc(Br)c(O)c(Br)c1O`, which cell viability is on record?
Answer: 1.05

Question: With `COC(=O)C1=CO[C@@H](O[C@@H]2O[C@H](CO)[C@@H](O)[C@H](O)[C@H]2O)[C@H]2[C@@H]1[C@H](O)C[C@]2(C)OC(C)=O` [8-O-Acetylshanzhiside methyl ester] as the compound, how does the cell viability read?
Answer: 0.898

Question: Which cell viability does the source give for `OCC1(O)COc2cc(O)ccc2-c2cc(O)c(O)cc2C1` (stereo not given) [Protosappanin B] here?
Answer: 1.04

Question: For `O=c1cc(-c2ccc(O)c(-c3c(O)cc(O)c4c(=O)cc(-c5ccc(O)cc5)oc34)c2)oc2cc(O)cc(O)c12` [Amentoflavone], which cell viability is on record?
Answer: 1.08

Question: With `C[C@H]1O[C@@H](O[C@H]2CC[C@@]3(C)[C@@H](CC[C@]4(C)[C@@H]3C=C[C@]35OC[C@@]6(CCC(C)(C)C[C@H]63)[C@@H](O)C[C@]54C)[C@]2(C)CO)[C@H](O)[C@@H](O[C@@H]2O[C@H](CO)[C@@H](O)[C@H](O)[C@H]2O)[C@H]1O` [Saikosaponin A] as the compound, how does the cell viability read?
Answer: 1.11

Question: For `C/C1=C/CC[C@H](C)C(=O)C[C@@H](C(C)C)C(=O)C1` [Curdione], which cell viability is on record?
Answer: 1.07

Question: For `O=C1c2c(O)ccc(O)c2C(=O)c2c(NCCNCCO)ccc(NCCNCCO)c21` [Mitoxantrone], which cell viability is on record?
Answer: 0.132

Question: How did the cell viability turn out when `O=C1c2cccc(O)c2C(=O)c2c(O)cccc21` [Antrapurol] was run?
Answer: 1.06

Question: `NCCNc1ccc(NCCN)c2c1C(=O)c1ccncc1C2=O` [Pixantrone dimaleate] was tested. Which cell viability did it give?
Answer: 0.405

Question: For `COc1ccc(S(=O)(=O)N[C@@H](CNc2nc(C)nc(N3CCC(c4ccc5c(n4)NCCC5)CC3)c2C)C(=O)O)cc1`, which cell viability is on record?
Answer: 0.705

Question: Which cell viability does the source give for `COc1ccc2c(c1)C(c1ccc(F)cc1)=C(CN1CCCC1)CO2` here?
Answer: 1.1

Question: With `COc1cc2ncnc(Nc3ccc(O)cc3)c2cc1OC` as the compound, how does the cell viability read?
Answer: 1.02

Question: With `CC(=O)O[C@@]12CO[C@@H]1C[C@H](O)[C@@]1(C)C(=O)[C@H](O)C3=C(C)[C@@H](OC(=O)[C@H](O)[C@@H](NC(=O)OC(C)(C)C)c4ccccc4)C[C@@](O)([C@@H](OC(=O)c4ccccc4)[C@H]21)C3(C)C` [Docetaxel trihydrate] as the compound, how does the cell viability read?
Answer: 0.154

Question: With `CO[C@H]1C(=O)[C@]2(C)[C@@H](OC)C[C@H]3OC[C@@]3(OC(C)=O)[C@H]2[C@H](OC(=O)c2ccccc2)[C@]2(O)C[C@H](OC(=O)[C@H](O)[C@@H](NC(=O)OC(C)(C)C)c3ccccc3)C(C)=C1C2(C)C` [Cabazitaxel] as the compound, how does the cell viability read?
Answer: 0.2

Question: With `CC(=O)O[C@H]1C(=O)[C@@]2(C)[C@H]([C@H](OC(=O)c3ccccc3)[C@]3(O)C[C@H](OC(=O)[C@H](O)[C@@H](NC(=O)c4ccccc4)c4ccccc4)C(C)=C1C3(C)C)[C@]1(OC(C)=O)CO[C@@H]1C[C@@H]2O` [Paclitaxel] as the compound, how does the cell viability read?
Answer: 0.128

Question: For `CC(=O)O[C@@]12CO[C@@H]1C[C@H](O)[C@@]1(C)C(=O)[C@H](O)C3=C(C)[C@@H](OC(=O)[C@H](O)[C@@H](NC(=O)OC(C)(C)C)c4ccccc4)C[C@@](O)([C@@H](OC(=O)c4ccccc4)[C@H]21)C3(C)C` [Docetaxel], which cell viability is on record?
Answer: 0.118

Question: Which cell viability does the source give for `CC(C)NCC(O)COc1ccc(COCCOC(C)C)cc1` (racemic) [(±)-Bisoprolol hemifumarate] here?
Answer: 1.14

Question: For `CC(C)(O)[C@H]1CC[C@H](Nc2ccc3ncc(-c4cccc(C(F)(F)F)c4)n3n2)CC1`, which cell viability is on record?
Answer: 0.928

Question: How did the cell viability turn out when `COc1cc2c(c(OC)c1OC)-c1c(cc(OC)c(OC)c1OC)CC(C)C(C)C2` (stereo not given) [Schizandrin A] was run?
Answer: 1.11

Question: Which cell viability does the source give for `CC(C)c1c(-c2ccccc2)nc2c(C#N)c[nH]n2c1=O` here?
Answer: 1.1

Question: For `COC(=O)C[C@](O)(CCCC(C)(C)O)C(=O)O[C@@H]1C(OC)=C[C@]23CCCN2CCc2cc4c(cc2[C@H]13)OCO4` [Homoharringtonine], which cell viability is on record?
Answer: 0.162

Question: `COc1c2c(cc3oc(CO[C@@H]4O[C@H](CO)[C@@H](O)[C@H](O)[C@H]4O)cc(=O)c13)O[C@H](C(C)(C)O)C2` [Cimifugin beta-D-glucopyranoside] was tested. Which cell viability did it give?
Answer: 1.09

Question: How did the cell viability turn out when `C=C[C@H]1[C@H](O[C@@H]2O[C@H](CO)[C@@H](O)[C@H](O)[C@H]2O)OC=C2C(=O)OCC[C@]21O` [Swertiamarin] was run?
Answer: 1.11

Question: `CCCCCCCCCCCCCCCC(=O)O` [Palmitic acid] was tested. Which cell viability did it give?
Answer: 1.02

Question: How did the cell viability turn out when `O=C1O[C@H]2[C@@H]3OC(=O)c4cc(O)c(O)c(O)c4-c4c(cc(O)c(O)c4O)C(=O)OC[C@H]2O[C@@H](OC(=O)c2cc(O)c(O)c(O)c2)[C@@H]3OC(=O)c2cc(O)c(O)c3c2[C@@H]2C1=CC(=O)[C@](O)(O3)C2(O)O` [Geraniin] was run?
Answer: 0.981

Question: For `COc1cc(N2CCC(N3CCN(C)CC3)CC2)ccc1Nc1ncc(Cl)c(-c2c[nH]c3ccccc23)n1`, which cell viability is on record?
Answer: 0.358

Question: For `COc1cc(C(C)C)c(Oc2cnc(N)nc2N)cc1I`, which cell viability is on record?
Answer: 1.16

Question: Which cell viability does the source give for `C/C(=C\c1csc(C)n1)[C@@H]1C[C@@H]2O[C@]2(C)CCC[C@H](C)[C@H](O)[C@@H](C)C(=O)C(C)(C)[C@@H](O)CC(=O)N1` [Ixabepilone] here?
Answer: 0.119

Question: For `C[C@H](CCC(=O)NCC(=O)O)[C@H]1CC[C@H]2[C@@H]3[C@H](O)C[C@@H]4C[C@H](O)CC[C@]4(C)[C@H]3CC[C@]12C` [Glycochenodeoxycholic Acid], which cell viability is on record?
Answer: 1.02

Question: With `CC(=O)OC(C)C(C)C(=O)OCC12C3CC(C)(C)[C@H](O[C@@H]1C[C@]1(C)C3=CCC3C4(C)CCC(O[C@@H]5O[C@H](C(=O)O)[C@@H](O[C@H]6O[C@H](CO)[C@@H](O)[C@H](O)[C@H]6O)[C@H](O)[C@H]5O[C@@H]5OC[C@@H](O)[C@H](O)[C@H]5O)[C@](C)(CO)C4CCC31C)C2O` (stereo not given in full) [Sodium Aescinate] as the compound, how does the cell viability read?
Answer: 1.1

Question: With `O=S(=O)(CCC(F)=C(F)F)c1ncc(Cl)s1` [Fluensulfone] as the compound, how does the cell viability read?
Answer: 1.07

Reference: the supplement of paper PMC10600219
